From PubChem BioAssay come the findings set out here.

Experiment [1] in a line: inhibitors of TNFa-induced NFkB p65 translocation, primary screen, imaging, HUVEC, MLSMR starter and 10KST1 sets (AID 438;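 active means inhibition above 20% together with a positive visual image hit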;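 further: compound added about 3h40 before a 20 min TNFalpha stimulation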;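 on inhibition: signal is the nuclear over cytoplasmic p65 intensity ratio per well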). As to conditions: HUVEC TNFa-induced p65 nuclear translocation; cell count: measured here: nuclei count (cytotoxicity indicator), at 2.08 µM; inhibition: at 2 µM, stronger effect = higher value, 0% TNFa-plus-vehicle, 100% no-TNFa wells.
Experiment [2] in a line: reduction of polyQ htt aggregates in cells – imaging, exon1htt(103Q)mCFP cells, high-content imaging, primary screen (AID 483).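 Further: compound exposure lasted 3 days before fixation.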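 On nuclei count: percent of the per-plate median nuclei count of sample wells.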 As to conditions: exon1htt(103Q)mCFP cell line, aggregate imaging, at 2 µM; inhibition of aggregation: stronger effect = higher value; nuclei count: measured here: cell count, toxicity.
Experiment [3] is described as follows: endothelial E-selectin expression blockers – imaging, HUVEC, immunofluorescence, MLSMR starter and 10KST1 sets, primary screen (AID 487;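 active means visually confirmed hit in the image check and inhibition above 20%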;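 on inhibition: signal is fraction of cell area covered by stained E-selectin grains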;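 on nuclei count: 100% = median nuclei count of all wells on the same plate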). As to conditions: HUVEC TNFalpha-induced E-selectin immunofluorescence imaging, at 2 µM; inhibition: stronger effect = higher value; nuclei count: measured here: cell number, toxicity.
A short description of experiment [4]: Primary imaging screen for DUSP6 inhibitors that restore phospho-Erk in transfected HeLa cells, chemical complementation (AID 609;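 active means compounds giving at least 50% inhibition in the cell-based MKP-3 phosphatase rescue imaging test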;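 on inhibition: phospho-Erk level distribution per well compared with pooled transfected vehicle control wells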). The following applies: HeLa MKP-3 transfected, phospho-Erk imaging KS statistic, at 10 µM, cells stimulated with TPA for 15 min.
The target of experiment [5] is Dual specificity protein phosphatase 6 (Homo sapiens) (UniProt Q16828). Described as above. The following applies: HeLa MKP-3 transfected, phospho-Erk imaging KS statistic; at 10 µM; stronger effect = higher value; cells stimulated with TPA for 15 min.
Experiment [6] addresses Voltage-gated potassium channel subunit beta-2 (Rattus norvegicus) (UniProt P62483). The experiment can be described thus: inhibitors of rat Kvbeta2 reductase activity – biochemical, NADPH fluorescence, primary screen (AID 622;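 active means fluorescence slope higher than the sample average by over 3 SD, cut at about -0.22 in these data, passing the limit was not always enough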;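 further: slope of raw intensity against log time taken from 70 to 1610 s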). As to conditions: recombinant KvBeta, 4-cyanobenzaldehyde reduction, at 10 µM, stronger effect = higher value.
Experiment [7] has the same target. The experiment can be described thus: enhancers of rat Kvbeta2 NADPH turnover – biochemical, NADPH fluorescence, primary screen (AID 623;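 active means NADPH fluorescence slope more negative than the mean of all samples by about 3 SD, 99.7% confidence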;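 further: fluorescence intensity change per second fitted from 20 to 320 s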). The following applies: Recombinant KvBeta, NADPH fluorescence decrease slope, 10 min; at 10 µM; stronger effect = lower value.
The target in experiment [8] is Muscarinic acetylcholine receptor M4 (Homo sapiens) (UniProt P08173). Briefly: M4-linked GIRK flux change, two-sided – cell-based, HEK293 M4/GIRK, thallium flux, BTC-AM, M4 allosteric agonist project, primary screen (AID 625;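 active means fluorescence slope after compound addition differing from the mean of all tested samples at 99.7% confidence, mostly higher but some lower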;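 further: thallium influx through GIRK channels coupled to M4 in HEK293 cells with BTC-AM dye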). As to conditions: at 10 µM, actives lie on both sides.
The nature of experiment [9]: inhibitors of larval lipid processing in zebrafish, primary screen, whole organism, PED6 fluorescence, gall bladder and intestine (AID 686;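 active means a full or partial loss of lipid-probe fluorescence in the fish gall bladder, intestine or both, judged by eye; inactive means no fluorescence loss, or compound toxic to the fish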;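 further: larvae 5 to 7 days old with five fish per well; signal comes from phospholipase A2 cleavage of quenched PED6 carried via bile; overnight exposure to compound and PED6 before scoring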). The following applies: Zebrafish larvae PED6 lipid processing, fluorescence scoring; screened at 20 µM (by protocol).
Experiment [10] is described as follows: loss of swimming-algae plug formation – whole organism, Chlamydomonas reinhardtii, WT vs cilia-less mutant, absorbance, 96-well, primary screen (AID 463189;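 active means inhibition at or above 50% relative to wild type and mutant plate controls; inactive means inhibition below 50%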;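 further: 0% = wild type cc124 cells in DMSO and 100% = ciliumless bld1 mutant cells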). As to conditions: Chlamydomonas reinhardtii gravitaxis, OD600 absorbance, 2 days; at 10 µM; stronger effect = higher value.
Experiment [11] in a line: blockers of RIG-like receptor reporter activation – cell-based, Sendai virus stimulus, luciferase, 10K MLSCN set, TLR/RLR signaling modifier project, primary screen (AID 602276;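 active means inhibition at or above 50% at 10 µM; inactive means inhibition below 50%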;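 further: firefly luciferase from ISG56 promoter only with Renilla not read in this screen; 0% = Sendai virus plus DMSO and 100% = medium plus DMSO without virus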). As to conditions: HEK293 RL24 IRF3 luciferase reporter, at 10 µM, stronger effect = higher value. (In general: Reporter assays use an easily measured gene product as a stand-in for the process of interest.)

Experiment [12] is described as follows: TLR3 IRF3 reporter activation blockers – cell-based, poly I:C stimulus, luciferase, 10K MLSCN set, primary screen (AID 602277;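 active means inhibition of the reporter signal at or above 50%; inactive means inhibition below 50%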). As to conditions: HEK293-TLR3 RL24 IRF3 luciferase reporter, at 10 µM, stronger effect = higher value.
The mark [13] stands for this setting: measured here: cell density z-score.
Setting [14] is: measured here: nuclear c-Myc green intensity z-score.
[15] abbreviates: measured here: nuclear pErk red intensity z-score, stronger effect = higher value.

Molecules are shown by their SMILES. Activity calls are given as the source filed them.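 How the source made its calls, unless noted: active means visual image review flags a hit and inhibition of aggregation exceeds 20%; inconclusive means visual hit but inhibition at or below 20%; inactive means no hit on visual image review.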

Dual specificity protein phosphatase 6 (Homo sapiens), sequence (Q16828 whole entry, looked up): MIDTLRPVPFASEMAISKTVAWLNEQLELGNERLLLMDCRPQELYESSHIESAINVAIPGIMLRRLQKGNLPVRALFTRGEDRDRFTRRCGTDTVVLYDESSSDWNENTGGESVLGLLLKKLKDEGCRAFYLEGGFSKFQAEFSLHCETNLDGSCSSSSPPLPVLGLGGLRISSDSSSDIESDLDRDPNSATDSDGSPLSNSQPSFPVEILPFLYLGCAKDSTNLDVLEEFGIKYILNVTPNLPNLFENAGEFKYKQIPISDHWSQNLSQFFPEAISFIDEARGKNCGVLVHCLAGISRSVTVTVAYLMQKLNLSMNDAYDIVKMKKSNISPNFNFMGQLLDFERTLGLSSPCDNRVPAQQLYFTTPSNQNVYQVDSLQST
Voltage-gated potassium channel subunit beta-2 (Rattus norvegicus), sequence (P62483 whole entry, looked up): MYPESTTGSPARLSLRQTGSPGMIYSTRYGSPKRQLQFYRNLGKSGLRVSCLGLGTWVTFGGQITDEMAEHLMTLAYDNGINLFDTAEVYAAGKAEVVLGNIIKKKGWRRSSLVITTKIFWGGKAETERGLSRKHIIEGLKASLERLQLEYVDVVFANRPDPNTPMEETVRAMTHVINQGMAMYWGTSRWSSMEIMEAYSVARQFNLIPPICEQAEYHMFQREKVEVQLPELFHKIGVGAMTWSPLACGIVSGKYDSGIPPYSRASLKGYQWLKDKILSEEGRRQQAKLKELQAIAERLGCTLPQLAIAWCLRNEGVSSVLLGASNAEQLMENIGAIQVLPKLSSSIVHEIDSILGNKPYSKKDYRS
Muscarinic acetylcholine receptor M4 (Homo sapiens), sequence (P08173 whole entry, looked up): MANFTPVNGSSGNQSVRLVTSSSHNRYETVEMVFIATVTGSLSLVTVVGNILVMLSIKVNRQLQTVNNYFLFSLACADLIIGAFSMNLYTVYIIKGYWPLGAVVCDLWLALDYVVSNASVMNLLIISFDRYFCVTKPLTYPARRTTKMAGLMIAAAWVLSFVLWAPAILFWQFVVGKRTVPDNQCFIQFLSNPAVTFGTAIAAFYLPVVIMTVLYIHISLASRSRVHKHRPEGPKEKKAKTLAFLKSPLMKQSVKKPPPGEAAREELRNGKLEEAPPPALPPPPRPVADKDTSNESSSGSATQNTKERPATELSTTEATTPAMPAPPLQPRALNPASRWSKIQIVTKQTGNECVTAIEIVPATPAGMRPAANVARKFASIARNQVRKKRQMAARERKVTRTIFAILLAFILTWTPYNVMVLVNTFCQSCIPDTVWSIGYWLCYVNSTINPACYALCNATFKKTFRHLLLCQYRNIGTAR

Take `CC1(C)CNC(=O)c2sc(N3CCOCC3)nc2C1`: the cell count in [1] was 330. Moreover, the inhibition in experiment [1] was -0.5% (inactive); in [3], -112% (inactive); in experiment [5], -0.159% (inactive); in [10] it was 0.902% (inactive); in [11] it was 17.2% (inactive); in experiment [12] it was 15.4% (inactive). Also, the inhibition of aggregation in experiment [2] was -17.3% (inactive). Besides, the nuclei count in [2] turned out to be 76.6%; in experiment [3] it was 119%. Moreover, the z-score in experiment [4] (setting [13]) is -0.682; in [4] (setting [14]), 0.266; in experiment [4] (setting [15]), 1.71. The results for the fluorescence slope in [6] and in [8] were -0.39 (inactive) and 0.00631 (inactive), respectively. Besides, in experiment [7], the NADPH fluorescence slope was -4.4e-05 (inactive). Also, the molecule was classed as inactive in [9].

With `CCCCCn1c2nc3ccccc3nc2c2c(=O)n(CC(C)C)cnc21`, the cell count in experiment [1] worked out at 641. The inhibition was -4.1% (inactive) in experiment [1]; -73.9% (inactive) in experiment [3]; 15% (inactive) in [5]; 16.4% (inactive) in experiment [10]; 19.4% (inactive) in experiment [11]; 19.9% (inactive) in experiment [12]. Further, the inhibition of aggregation in experiment [2] was 14.3% (inactive). Besides, the results for the nuclei count in experiment [2] and in experiment [3] were 105% and 130%, respectively. The z-score in experiment [4] (setting [13]) is -0.357; in experiment [4] (setting [14]), 2.75; in experiment [4] (setting [15]), 1.53. The fluorescence slope was -0.429 (inactive) in [6] and 0.00475 (inactive) in experiment [8]. Also, the NADPH fluorescence slope in [7] is -4.4e-05 (inactive). The call in experiment [9] was inactive.

Turning to `Cc1ccc(-n2ncc3c(N4CCN(c5ccccc5)CC4)ncnc32)c(C)c1`, in [1], the cell count is 600. The inhibition in experiment [1] is -15.9% (inactive); in experiment [3] it was -27.8% (inactive); in experiment [5] it was -12.6% (inactive); in experiment [10], 2.19% (inactive); in [11], 20.5% (inactive); in experiment [12] it was -19.9% (inactive). Moreover, the inhibition of aggregation in experiment [2] was -1.5% (inactive). Besides, the nuclei count in [2] turned out to be 113%; in experiment [3], 154%. Further, the z-score is -0.444 in experiment [4] (setting [13]), -0.19 in experiment [4] (setting [14]) and 1.79 in experiment [4] (setting [15]). The values for the fluorescence slope in [6] and in [8] were -0.379 (inactive) and 0.00708 (inactive), respectively. Moreover, in [7], the NADPH fluorescence slope was -5e-05 (inactive). In addition, the molecule was classed as inactive in [9].

Turning to `Clc1ccc(-n2ncc3c(NCCCn4ccnc4)ncnc32)cc1`, in [1], the cell count was found to be 618. The inhibition in [1] is -10.7% (inactive); in experiment [3] it was -41.4% (inactive); in experiment [5], 1.42% (inactive); in experiment [10], -3.19% (inactive); in experiment [11], -0.733% (inactive); in experiment [12], -33.8% (inactive). Moreover, the inhibition of aggregation in experiment [2] is -16.9% (inactive). For the same molecule, the nuclei count in experiment [2] was 105%; in [3], 129%. In addition, the z-score is -0.368 in experiment [4] (setting [13]), 0.856 in experiment [4] (setting [14]) and 1.02 in [4] (setting [15]). The figures for the fluorescence slope in [6] and in experiment [8] were -0.386 (inactive) and 0.00622 (inactive), respectively. The NADPH fluorescence slope in [7] was -5.7e-05 (inactive). Besides, the result in [9] was inactive.

In the case of `O=C(OCCCN1CCCC1)C1(c2ccccc2)CCCC1`, the cell count in [1] was 621. In addition, the inhibition is 2.6% (inactive) in [1]; 39.9% (inactive) in experiment [3]; 1.04% (inactive) in experiment [5]; 91.8% (active) in [10]; -13.4% (inactive) in experiment [11]; -17.4% (inactive) in [12]. For the same molecule, the inhibition of aggregation in experiment [2] was -0.8% (inactive). Also, the nuclei count in experiment [2] worked out at 80.3%; in [3], 126%. The z-score is -0.268 in [4] (setting [13]), -0.108 in experiment [4] (setting [14]) and -0.136 in [4] (setting [15]). Also, the figures for the fluorescence slope in experiment [6] and in experiment [8] were -0.456 (inactive) and 0.00493 (inactive), respectively. For the same molecule, the NADPH fluorescence slope in [7] is -5.5e-05 (inactive). Further, in [9], the result was inactive.

Take `COc1ccc(CCn2c(=N)c(C(=O)NCc3ccco3)cc3c(=O)n4ccccc4nc32)cc1`: the cell count in experiment [1] was determined as 496. For the same molecule, the inhibition in [1] is -4.9% (inactive); in [3], -63.3% (inactive); in [5], 24.3% (inactive); in experiment [10] it was -7.81% (inactive); in experiment [11] it was 5.21% (inactive); in [12], 17.8% (inactive). Besides, the inhibition of aggregation in [2] was -10% (inactive). In addition, the values for the nuclei count in experiment [2] and in experiment [3] were 94.4% and 108%, respectively. The z-score in [4] (setting [13]) was 0.843; in experiment [4] (setting [14]), 0.0165; in experiment [4] (setting [15]), -1.15. Further, the fluorescence slope was -0.516 (inactive) in experiment [6] and 0.00166 (active) in [8]. Moreover, the NADPH fluorescence slope in experiment [7] was -1.6e-05 (inactive). Also, the call in experiment [9] was inactive.

The inhibition is the relative decrease from the control value, in per cent.
